The structures appear in SMILES notation. Among all 47,000 compounds or so, about 330 (0.7%) were called active. Many of the other results were omitted from the sample, so actives are more common in it than they were. A number with no mark means an inactive call. Rule as the data show it: active = inhibition above about 30%; inactive = the rest.

For this assay, the target named is OTU domain-containing protein 3 (Homo sapiens) (UniProt Q5T2D3). The experiment in a line: inhibitors of human OTUD3 deubiquitinase (AID 1645858). Particulars: purified OTUD3, Ub-rhodamine fluorescence, 2 h; at 25 µM; active compounds read high.
OTU domain-containing protein 3 (Homo sapiens), sequence (Q5T2D3 whole entry, looked up, the tested form may be a part): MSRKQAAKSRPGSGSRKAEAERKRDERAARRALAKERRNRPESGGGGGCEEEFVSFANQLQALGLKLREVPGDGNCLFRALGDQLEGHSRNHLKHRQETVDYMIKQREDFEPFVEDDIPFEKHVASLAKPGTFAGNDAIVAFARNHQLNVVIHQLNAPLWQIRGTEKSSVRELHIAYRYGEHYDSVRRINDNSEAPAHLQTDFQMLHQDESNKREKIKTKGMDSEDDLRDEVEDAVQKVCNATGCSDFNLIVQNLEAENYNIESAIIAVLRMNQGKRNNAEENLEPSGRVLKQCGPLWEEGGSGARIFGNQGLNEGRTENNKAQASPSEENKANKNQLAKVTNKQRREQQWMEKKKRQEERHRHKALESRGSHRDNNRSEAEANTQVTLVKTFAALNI
Broadly, the inhibition is the drop in the measured response relative to a control, in per cent. With `CC(Sc1ncnc2ccccc12)C(=O)NCc1ccc2c(c1)OCO2` (stereo not given), the inhibition is 12.8%. Turning to `O=C1NC2(CCN(C(=O)NCc3ccccc3)CC2)Nc2c(Cl)cccc21`, the inhibition is -5.72%.

On to `NS(=O)(=O)c1ccc(NS(=O)(=O)c2ccc(NC(=O)c3ccccc3)cc2)cc1`, for which the inhibition was 4.22%.

As for `CC(C)N1C(=O)Cc2ccccc2C1C(=O)NCc1ccccc1F` (stereo not given), the inhibition was 2.54%. Under `CC(=O)N1CCc2c([nH]c3ccccc23)C1` stands -0.00325%; under `Cc1cc2n(n1)CCCN2C(=O)CCC(=O)N1CCN(c2ccc(F)cc2)CC1`, 7.75%; under `Cc1cc(C(=O)N2CCCCC2c2[nH]ncc2C)c2c(C)noc2n1` (stereo not given), 11.6%. Under `O=C(CNS(=O)(=O)/C=C/c1ccccc1)N1CCCC(c2nc3ccccc3s2)C1` (stereo not given) stands -13.9%. Under `O=C(c1cc2ccc(F)cc2[nH]1)N1CCOCC(Cc2ccncn2)C1` (stereo not given) stands -7.16%; under `COc1cccc(NC(=O)C(Sc2cccc(NC(=O)c3ccccc3F)c2)c2ccccc2)c1` (stereo not given), 15.7%; under `Cc1cc(C)c2nc3c(cc2c1)CN(Cc1ccco1)C(=O)O3`, 19.2%.

On to `CCN1CCN(c2ccc(-c3nc(-c4ccc(C)cc4)no3)cn2)CC1`, for which the inhibition is -1.12%. Under `O=C(Cn1cnc2ccccc21)N1CC(c2nc(-c3ccncc3)no2)C1` stands -2.15%.

Turning to `CCCCC1CCC(C(=O)N2CCC(C3(C)NC(=O)NC3=O)CC2)CC1` (stereo not given), the inhibition is 5.45%. Under `CC(=O)N[C@@H]1C[C@H](c2cccc(F)c2)O[C@@H]2CCC[C@@H]12` stands -4.95%. With `CCN1C(=O)COc2cc(-c3noc(C(=O)N4CCN(c5ccccc5)CC4)n3)ccc21`, the inhibition was 5.26%. Under `COc1cc(C2c3[nH]c4ccccc4c3C[C@@H]3C(=O)N(CCC4=CCCCC4)CC(=O)N23)cc(OC)c1OC` (stereo not given in full) stands -46.8%. Under `Clc1ccccc1-c1nc2nc3ccccc3nc2n1CC1CCCO1` (stereo not given) stands -16%. Under `Cc1c(Cl)ccc2sc(N(Cc3ccncc3)C(=O)c3ccco3)nc12` stands -4.28%; under `Cc1noc(C)c1C1CCCN1S(=O)(=O)c1cccc(Cl)c1` (stereo not given), 0.263%.

For the compound `Cc1ccc(NC(=O)C2CCN(S(=O)(=O)c3cnc[nH]3)CC2)cc1Cl`, the inhibition is -2.32%. As for `O=C(COc1cccc2ccc(N3CCC(Cc4ccccc4)CC3)nc12)Nc1cccc(F)c1`, the inhibition is 21.8%.

For `Cc1nn(-c2ccccc2)c(C)c1S(=O)(=O)N1CCN(c2ccccn2)CC1`, the inhibition was -4.16%.

For the compound `CCCc1cc(=O)[nH]c2nnc(SCC(=O)N(CC)CC)n12`, the inhibition is -0.85%. Under `COCCN(C(=O)CCC(=O)Nc1ccccn1)C(C(=O)NCC1CCCO1)c1ccc(C)cc1` (stereo not given) stands 12.3%. In the case of `CCCNc1c(NC(=O)C2CC(=O)N(c3ccccc3)C2)c(=O)oc2ccccc12` (stereo not given), the inhibition is 21.6%. With `Cc1nn(-c2ccc(F)cc2F)c2c1C(C(=O)c1cc3ccccc3o1)CC(=O)N2` (stereo not given), the inhibition is -3.81%. `CCc1ccc(S(=O)(=O)N2CCC3(CC2)COCCN(Cc2cccnc2)C3)cc1`: the inhibition is -4.96%. Under `CCn1c(CNC(=O)c2ccco2)nnc1SCC(=O)Nc1ccc(C)cc1` stands 0.297%; under `O=C(c1ccc(N2CCCC2)nn1)N1CCN(c2ccccn2)CC1`, 0.782%. Under `CCN(C(=O)c1cncc(Br)c1)c1nc2ccccc2s1` stands -0.0268%; under `Clc1cc2nc(N3CCN(c4ccccn4)CC3)c3nncn3c2cc1Cl`, 44.6% (active). Under `COc1ccc(/C=C/C(=O)Nc2ccc3c(c2)OCCO3)cc1Br` stands -13.2%. Regarding `CC1(c2ncc(Cc3cccc(F)c3)o2)CCCN(C(=O)CN2CCCC2)C1` (stereo not given), the inhibition is -4.47%. As to `O=C(NCCc1ccccc1)c1ccc2c(=O)n(Cc3ccco3)c(=O)n(Cc3cccc([N+](=O)[O-])c3)c2c1`, the inhibition is 36.8% (active). Under `CCc1cc(C(=O)NCc2ccccc2)nc2ccnn12` stands -0.736%; under `Cc1nc(Nc2ncccn2)cc(C2CCCN2S(=O)(=O)N(C)C)n1` (stereo not given), -8.82%. Under `O=C(NC1CCN(Cc2ccccc2)CC1)c1cc2cn(C3CC3)cc2s1` stands -34.6%; under `C=C1CCC2[C@](C)(CCC[C@]2(C)C(=O)OC)[C@H]1CCc1ccoc1CNCC(=O)O` (stereo not given in full), -1.63%; under `O=C(NCc1cccnc1)C1CCN(c2cnc(N3CCCCCC3)nc2)CC1`, -16.6%. Under `Cc1cc(-c2ccc(S(=O)(=O)Nc3cccc(CN4CCCC4)c3)s2)n[nH]1` stands -13.6%. With `Cc1cc(CN2CC[C@H]3[C@H]2CCN3S(C)(=O)=O)oc1C`, the inhibition was -12%.

As for `O=C(Cn1cccc(-c2nc(-c3ccccc3)no2)c1=O)Nc1ccccc1F`, the inhibition was 6.4%. Turning to `Cc1cccc(Nc2cccc(C3CCCN3C(=O)c3cccnc3)n2)n1` (stereo not given), the inhibition was -0.95%. `O=C(CSC1=NC2(CCCCC2)Nc2ccccc21)Nc1cccc(F)c1`: the inhibition is -11.6%. Regarding `CC(C)C(NS(=O)(=O)c1ccccc1)C(=O)OCC(=O)Nc1cc([N+](=O)[O-])ccc1F` (stereo not given), the inhibition was 6.16%. Under `Cc1nnc(OCC(=O)Nc2ccc(OC(F)(F)F)cc2)c2ccccc12` stands 35.8% (active); under `COc1cccc(NC(=O)C2Cc3ccccc3N2C(=O)c2ccccc2)c1` (stereo not given), 12%; under `CCS(=O)(=O)N1C[C@H]2CN(Cc3ccccc3Cl)C[C@H]2C1`, -1.12%. Under `CCC(=O)N(C)CCc1noc(-c2[nH]c3ccc(C)cc3c2C)n1` stands -11.5%. Under `O=C(NC(C(=O)N1CCCc2ccccc21)c1ccccc1)c1cnccn1` (stereo not given) stands 14.1%.

For `Clc1ccc(C2NC3=NCN(Cc4ccco4)CN3c3nc4ccccc4n32)cc1` (stereo not given), the inhibition was 11.6%. Under `COc1cccc(-n2c(=O)c(C(=O)NC(C)c3ccccc3)c(O)c3cccnc32)c1` (stereo not given) stands 1.53%; under `CCC(C)C1C(=O)/C(=C(\O)C2C3C(C)CC(C)CC3C=CC2C2(C)OC2C)C(=O)N1C` (stereo not given), 18.9%. For the compound `Cc1cc(C)nc(N(C(=O)C2CC2)c2ccc(OC(F)(F)F)cc2)n1`, the inhibition was -7.68%. As for `O=C1CC(C(=O)N2CCC(c3ccc(Nc4ncccn4)cn3)CC2)c2ccccc2N1` (stereo not given), the inhibition was -7.6%. Under `O=C(NCc1ccc(F)cc1)C1CCc2nc(N3CCCCC3)ncc2C1` (stereo not given) stands 1.53%; under `O=C(c1ccncc1)N1CC[C@@H]2CN(Cc3cccc(Cl)c3)S(=O)(=O)[C@@H]2CC1`, 2.12%. For `COc1c(O)c2c(=O)cc(OC)c3c4c(OC)cc(=O)c5c(O)c(OC)c(CC(C)OC(=O)c6ccccc6)c(c(c1CC(C)OC(=O)Oc1ccc(O)cc1)c23)c54` (stereo not given), the inhibition was -24.8%. As to `COc1ccccc1N(CC(=O)N1c2ccccc2CC1C)S(=O)(=O)c1ccc(F)cc1` (stereo not given), the inhibition was 14%. With `CN(C)c1cccc(C(=O)OCC(=O)Nc2ccc(Cl)cn2)c1`, the inhibition was 1.07%.

For the compound `Oc1ccc(O)c2c1C(O)CCC21Oc2cccc3cccc(c23)O1` (stereo not given), the inhibition is -11.1%. For `O=C1CCCN1Cc1ncn2c1CN(Cc1cccnc1)CCC2`, the inhibition is -1.01%. Under `Cc1nn(-c2ccccn2)c2ncc(C(=O)c3cc(F)ccc3O)cc12` stands -3.93%; under `O=C(Cn1c(=O)n(Cc2ccc3c(c2)OCO3)c(=O)c2ccccc21)NCc1ccco1`, 0.529%. Under `O=C(Cc1c[nH]c2ccccc12)NC1(c2nc(-c3ccncc3)no2)CCCCC1` stands -15.9%; under `CCOC(=O)c1cc(C(=O)Nc2cccc(C(F)(F)F)c2)n2ccc(C)cc12`, -0.911%. Under `Clc1ccc(CNC2CCN(Cc3ccccc3)C2)cc1Cl` (stereo not given) stands 5.2%; under `Cc1ccc(NS(=O)(=O)c2ccc3c(c2)NC(=O)CC(=O)N3)cc1F`, -1.08%.

With `O=C(NCCc1ccccc1)c1ccc2c(=O)nc3c(-c4ccccc4F)n[nH]n3c2c1`, the inhibition is -7.12%.

Take `N#Cc1cccc(S(=O)(=O)c2c[nH]c3ccc(Cl)cc3c2=O)c1`: the inhibition was -5.74%. For the compound `COC(=O)c1cc(S(=O)(=O)Nc2ccc(NC(=O)c3ccccc3)cc2)ccc1Cl`, the inhibition was 2.44%.

For `CC(=O)N1CCSc2ccc(S(=O)(=O)N(C)C(C)CCc3ccco3)cc21` (stereo not given), the inhibition is -8.61%. Under `CCOc1ccc(S(=O)(=O)N2CCCC2c2ccco2)cc1` (stereo not given) stands -0.738%. Under `Cc1cc(O)c(=O)cc2c1C[C@H]1CC(C)(C)/C=C/C[C@@]3(C)Oc4cc(=O)c(O)cc(C)c4C[C@@H]3C[C@H](O)[C@]1(C)O2` stands 33.2% (active); under `Cc1ccc(NC(=O)N2CCC(CC(=O)N3CCCCC3)CC2)cc1`, -0.189%; under `Cc1cc(Cl)ccc1NC(=O)c1ccc(=O)[nH]c1`, -2.31%. In the case of `Cc1ccc(S(=O)(=O)c2cnc3ccccc3c2N2CCC3(CC2)OCCO3)cc1`, the inhibition was 1.24%.

For the compound `COc1ccc(-c2cc(=O)oc3c(C)c(OCc4ccccc4F)ccc23)cc1`, the inhibition was 1.77%. As to `Cc1ccccc1C(=O)N1CCC2(CC1)c1ncc(-c3cccnc3)n1CCN2C`, the inhibition is -6.54%.

Consider `CC(=O)N1CCC(N2CCC[C@H]2c2nc(-c3ccc(OC4CCCCC4)nc3)no2)CC1`, for which the inhibition is -18.8%. In the case of `CC(=O)c1ccc(C)c(=O)o1`, the inhibition is 9.1%. In the case of `CC(C)(C)C(=O)c1cn(CC(=O)N2CCc3ccccc3C2)c2ccccc12`, the inhibition was 0.535%. `COc1ccc(N2CC(c3nnc(NC(=O)CCc4ccccc4)s3)CC2=O)cc1` (stereo not given): the inhibition was 17.9%. Under `COc1ccc(Cl)cc1C(=O)NCC(c1ccsc1)N1CCOCC1` (stereo not given) stands -5.99%.

Values taken from PubChem BioAssay AID1645858 (Buhrlage Lab, Dana-Farber Cancer Institute and Novartis …, 2021).
